Experimental data taken from PubChem BioAssay (NCI).
This is part of a sample that, as a whole, favours compounds with a hit. Of some 83,000 tested, about 20% had one in any assay.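 Single-dose data. Exposure time 48 hours. Values below 10 considered active.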 Unmarked numbers belong to inactive results. Activity calls are given as the source filed them.

Key:
Test in all cases: NCI-60 one-dose screen, 48 h (100 = growth as untreated, 0 = no growth, -100 = all killed)
[1] = system: NCI-H23 lung; settings: 10 µM unless noted
[2] = system: NCI-H226 lung; settings: 10 µM unless noted
[3] = system: NCI-H322M lung; settings: 10 µM unless noted
[4] = system: HOP-62 NSCLC; settings: 10 µM unless noted
[5] = system: NCI-H460 lung; settings: 10 µM unless noted
[6] = system: HOP-92 NSCLC; settings: 10 µM unless noted
[7] = system: NCI-H522 lung; settings: 10 µM
[8] = system: 786-0 renal; settings: 10 µM unless noted
[9] = system: COLO 205 colon; settings: 10 µM unless noted
[10] = system: A549/ATCC NSCLC; settings: 10 µM unless noted

Compound	growth [1]	growth [2]	growth [3]	growth [4]	growth [5]	growth [6]	growth [7]	growth [8]	growth [9]	growth [10]
Cc1ccc(S(=O)(=O)N2CCN(C(=O)CSc3nc4ccc(C)cc4[nH]3)CC2)cc1	105%	91.3%	116%	106%	110%	96.6%	97.2%	107%	143%	–
CCSc1ncc(Br)c(Sc2nc(N)nc3nc[nH]c23)n1	37.9%	65.4%	89.1%	31.8%	46.6%	31.6%	59%	33.6%	110%	–
COc1ccc(C2CC(c3ccc4c(c3)OCO4)=NN2C=O)cc1 (stereo unspecified)	100%	87.6%	107%	102%	102%	89.2%	–	89.5%	115%	95.8%
Cc1sc2nc(N3CCCCC3)[nH]c(=O)c2c1C	95.8%	88%	102%	93.3%	101%	93.8%	–	94.1%	100%	83.2%
O=C(Nc1nc2c(C(F)(F)F)cccc2s1)c1cc(Cl)ccc1O	3.47% (active)	-3.02% (active)	4.87% (active)	-7.84% (active)	2.33% (active)	-27.8% (active)	–	1.42% (active)	-69.9% (active)	3.66% (active)
COc1ccc2c(c1)sc1nc(-c3ccc(Br)cc3)cn12	100%	101%	99.8%	108%	117%	101%	–	98%	129%	95%
COCCOCCOCCOCCOc1ccc2c(c1)C(=O)c1nc3ncccc3c(=O)n1-2	-40.1% (active)	-49.3% (active)	-88% (active)	-83% (active)	-61.2% (active)	-18.7% (active)	–	-51.5% (active)	-85.9% (active)	-77.4% (active)
COc1ccc(-c2nc3sc4c(c3c(=O)[nH]2)CCCCCC4)cc1	80.7%	86.5%	74.4%	36.2%	33.2%	73.2%	–	80.1%	35.4%	50.3%
NS(=O)(=O)c1ccc(-n2nc(-c3ccc(Br)cc3)ccc2=O)cc1	61.3% [100 µM]	79.5% [100 µM]	87.7% [100 µM]	20% [100 µM]	67.2% [100 µM]	-30.5% [100 µM] (active)	–	46.7% [100 µM]	80.2% [100 µM]	58% [100 µM]
CCCCCCCCCCNCCSS(=O)(=O)O	86.2%	102%	76.7%	100%	-62.7% (active)	93.3%	–	87.6%	116%	69.7%
CC[N+](CCCCCCCCCC[N+](CC)(c1ccccn1)c1ccccn1)(c1ccccn1)c1ccccn1	1.17% (active)	33.2%	-15.8% (active)	10.7%	0.887% (active)	-22.5% (active)	–	34.5%	-80% (active)	1.29% (active)
NS(=O)(=O)c1ccc(N2CC(c3nc4ccccc4[nH]3)CC2=O)cc1 (stereo unspecified)	90.3%	97.1%	88.9%	85.4%	100%	100%	–	102%	101%	99.5%
O=C(NCCNC(=O)Oc1cccc2ccccc12)Oc1cccc2ccccc12	91.2%	79%	99.1%	84.7%	106%	79.8%	–	106%	94.7%	93.4%
CCOC(=O)c1sc(NC(=O)COc2cccc(/C=C3\Cc4ccc(Cl)cc4C3=O)c2)nc1C	93.1%	95.4%	130%	107%	103%	96.7%	–	99.5%	116%	107%
CC(=O)N1N=C(c2ccc(Cl)cc2)CC1c1c(C)nn(-c2ccccc2)c1N(C)Cc1ccccc1 (stereo unspecified)	78.3%	67%	91.4%	74.3%	79%	55.2%	–	84.7%	74.9%	53.5%
CC(C)OP(=O)(OC(C)C)c1ncc(-c2ccc(C(F)(F)F)cc2)c(NC2CCCCCC2)n1	-47.6% [33.3 µM] (active)	-50.3% [33.3 µM] (active)	-70% [33.3 µM] (active)	-27.1% [33.3 µM] (active)	-64.5% [33.3 µM] (active)	-93.7% [33.3 µM] (active)	–	-67.6% [33.3 µM] (active)	-78% [33.3 µM] (active)	-33.6% [33.3 µM] (active)
O=C1Nc2ccc(C(=O)O)c(O)c2C1=O	107%	104%	105%	97.4%	105%	97.3%	–	109%	104%	96.9%
CCOC(=O)C(C(=O)OCC)C1CCCCC1	106%	98.7%	94%	107%	106%	82.4%	–	96.4%	112%	96.8%
O=C(O)CNC(=O)C1(N2C(=O)c3ccccc3C2=O)CCCC1	101%	96.7%	106%	110%	113%	124%	–	94.1%	112%	99%
Cc1ccc(-c2c3c(N)nc(-c4ccncc4)nc3nc3c2c(C)nn3-c2ccccc2)cc1	56.4%	44.9%	70.3%	15.5%	28.5%	-7.02% (active)	–	80.8%	18.1%	17.8%
COc1ccc(NS(=O)(=O)N2CCCCC2)cc1	106%	96.2%	102%	107%	113%	84.6%	–	109%	105%	108%
N#Cc1c(-c2ccccc2)cc(-c2ccccc2)n(CCCCCCC(=O)O)c1=O	96.7%	93.1%	96.5%	94.4%	102%	125%	–	105%	111%	102%
COc1ccc(-c2cc(-c3cccnc3)nc3sc(C(=O)Nc4ccccc4)c(N)c23)cc1OC	87.8%	77.2%	79.3%	84.3%	44.3%	24.9%	–	63.9%	72.6%	74.2%
Cc1cc(C)cc(S(=O)(=O)n2ccc(-c3ccc4c(c3)CCC(C)(C)O4)n2)c1	73.6%	66.8%	92%	116%	84.4%	78.1%	–	82.8%	103%	80.8%
Cc1ccc(NC(=O)c2sc3nc4c(cc3c2N)C(=O)CCC4)cc1	64.9%	83.7%	55.8%	114%	29%	48.1%	–	94.5%	23.9%	37%
Cc1n(Cc2ccc3ccccc3c2)c2ccccc2[n+]1Cc1ccc2ccccc2c1	-29.5% (active)	-9.12% (active)	9.37% (active)	-62% (active)	-73.9% (active)	-68.2% (active)	–	-92.8% (active)	-77.1% (active)	8.96% (active)
Nc1nc(Nc2ccccc2SSc2ccccc2Nc2nc(N)nc(-c3cccc(Cl)c3)n2)nc(-c2cccc(Cl)c2)n1	78.6%	82.7%	91.8%	7.83% (active)	89.9%	105%	–	99.1%	119%	-24.8% (active)
COc1cccc(CCN2C(=O)CCC3=C2CCC3=O)c1	96.9%	97.4%	101%	102%	115%	86%	–	97.6%	108%	112%
CC(=O)c1nn(-c2ccccc2)c(=Nc2ccccc2)cc1C	107%	98.1%	103%	91.7%	101%	55.2%	–	107%	109%	99.7%
